Our source for the growth values is PubChem BioAssay (NCI).

Test systems include HCT-15 colon; HT29 colon; SNB-75 CNS; SNB-19 CNS; U251 CNS; PC-3 prostate; SK-MEL-5 melanoma; UACC-62 melanoma; LOX IMVI melanoma; SK-MEL-28 melanoma.
Common to all, as to assay: NCI-60 one-dose screen, 48 h (100 = growth as untreated, 0 = no growth, -100 = all killed)
Holding throughout (settings): 10 µM unless noted

Compounds without any hit were thinned out: in the full panel of roughly 83,000, 20% have a hit.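 A percent growth of 40 corresponds to 60% growth inhibition; 0 means no net growth; -100 means all cells died. Active threshold: below 10.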 Calls of active or inactive are those of the source.

Turning to `c1ccc2oc(-c3cnc4nonc4n3)cc2c1`, the growth is 107% (inactive) in the assay on HCT-15 colon; 96.3% (inactive) with HT29 colon; 76.6% (inactive) in the assay with SNB-75 CNS; 88.8% (inactive) in the assay with SNB-19 CNS; 103% (inactive) in the assay on U251 CNS; 92.7% (inactive) with PC-3 prostate. Moreover, the growth in the assay with SK-MEL-5 melanoma was 98.4% (inactive); with UACC-62 melanoma, 79.6% (inactive); with LOX IMVI melanoma, 94.6% (inactive); with SK-MEL-28 melanoma it was 120% (inactive).
On to `CN(C)c1nc(-c2ccco2)n2nc(-c3ccc(Cl)cc3)cc2n1`, for which the growth with HCT-15 colon is 92.7% (inactive); in the assay on HT29 colon, 58.6% (inactive); in the assay on SNB-75 CNS, 20.9% (inactive); in the assay on SNB-19 CNS, 77.9% (inactive); in the assay on U251 CNS, 59.5% (inactive); with PC-3 prostate, 64.7% (inactive). Moreover, the growth was 81.2% (inactive) in the assay on SK-MEL-5 melanoma, 87% (inactive) in the assay with UACC-62 melanoma, 50.5% (inactive) in the assay with LOX IMVI melanoma and 94.8% (inactive) in the assay on SK-MEL-28 melanoma.
Regarding `O=C(CCl)Nc1cc(O)c2c(c1)C(=O)c1cccc(O)c1C2=O`, the growth with HCT-15 colon is -82.2% (active); with HT29 colon, -88% (active); in the assay with SNB-75 CNS it was 7.38% (active); in the assay on SNB-19 CNS it was -36.5% (active); in the assay with U251 CNS it was -96.2% (active); in the assay with PC-3 prostate, -63.6% (active). The growth is -95% (active) in the assay on SK-MEL-5 melanoma, -67.3% (active) in the assay on UACC-62 melanoma, -68.2% (active) in the assay on LOX IMVI melanoma and 2.89% (active) in the assay on SK-MEL-28 melanoma.
With `Cn1cnc([N+](=O)[O-])c1S(=O)(=O)Oc1ccccc1`, the growth was 55% (inactive) in the assay with HCT-15 colon; 88.7% (inactive) in the assay on HT29 colon; 103% (inactive) in the assay with SNB-75 CNS; 102% (inactive) in the assay on SNB-19 CNS; 90.5% (inactive) in the assay with U251 CNS; 86.5% (inactive) with PC-3 prostate. Further, the growth with SK-MEL-5 melanoma is 99.6% (inactive); with UACC-62 melanoma, 99.4% (inactive); with LOX IMVI melanoma, 59.5% (inactive); in the assay on SK-MEL-28 melanoma it was 106% (inactive).
On to `O=C1N(Cc2ccccc2Cl)c2ccccc2C12NN=C(c1ccccc1)S2` (stereo not given), for which the growth is 35.3% (inactive) with HCT-15 colon; 107% (inactive) with HT29 colon; 71.8% (inactive) in the assay with SNB-75 CNS; 53% (inactive) in the assay with SNB-19 CNS; 36.1% (inactive) in the assay with U251 CNS; 45.1% (inactive) in the assay on PC-3 prostate. Further, the growth in the assay with SK-MEL-5 melanoma is 53.3% (inactive); with UACC-62 melanoma, 58.6% (inactive); in the assay on LOX IMVI melanoma it was 42.3% (inactive); in the assay with SK-MEL-28 melanoma, 78.6% (inactive).
On to `Clc1ccc(C2=NN[C@H](c3cn(-c4ccccc4)nc3-c3ccccc3)C2)cc1`, for which the growth in the assay on HCT-15 colon is 70.5% (inactive); in the assay with HT29 colon, 69.5% (inactive); in the assay with SNB-75 CNS it was 41% (inactive); in the assay with SNB-19 CNS, 76.9% (inactive); in the assay with U251 CNS it was 49.3% (inactive); in the assay on PC-3 prostate, 36.7% (inactive). The growth with SK-MEL-5 melanoma was 80.8% (inactive); with UACC-62 melanoma it was 76.5% (inactive); in the assay on LOX IMVI melanoma, 49.7% (inactive); in the assay on SK-MEL-28 melanoma it was 39% (inactive).
`C[N+](C)(C)CC(=O)N/N=C\c1ccco1`: the growth in the assay on HCT-15 colon was 102% (inactive); in the assay with HT29 colon, 92.6% (inactive); in the assay with SNB-75 CNS, 83.2% (inactive); in the assay on SNB-19 CNS it was 112% (inactive); in the assay with U251 CNS, 98.7% (inactive); with PC-3 prostate, 95.8% (inactive). For the same compound, the growth in the assay with SK-MEL-5 melanoma was 101% (inactive); in the assay on UACC-62 melanoma, 101% (inactive); with LOX IMVI melanoma, 101% (inactive); in the assay on SK-MEL-28 melanoma it was 105% (inactive).
On to `FC(F)(F)c1nn[nH]n1`, for which the growth in the assay with HCT-15 colon was 105% (inactive); with HT29 colon, 100% (inactive); in the assay with SNB-75 CNS it was 102% (inactive); in the assay with SNB-19 CNS, 116% (inactive); with U251 CNS, 99.5% (inactive); in the assay on PC-3 prostate it was 96.9% (inactive). Moreover, the growth is 103% (inactive) in the assay on SK-MEL-5 melanoma, 107% (inactive) in the assay on UACC-62 melanoma, 87.2% (inactive) in the assay with LOX IMVI melanoma and 113% (inactive) in the assay on SK-MEL-28 melanoma.
Turning to `CCn1c(=O)c(C(=O)NCCCO)c(O)c2ccccc21`, the growth in the assay on HCT-15 colon is 103% (inactive); with HT29 colon, 109% (inactive); with SNB-75 CNS, 96.8% (inactive); with SNB-19 CNS it was 102% (inactive); with U251 CNS, 98.1% (inactive); in the assay on PC-3 prostate it was 101% (inactive). The growth in the assay on SK-MEL-5 melanoma is 94.2% (inactive); in the assay with UACC-62 melanoma, 94.4% (inactive); in the assay with LOX IMVI melanoma it was 98.5% (inactive); in the assay with SK-MEL-28 melanoma, 118% (inactive).
As for `C[C@H](NC(=O)c1snnc1C1CC1)c1c(F)cccc1Cl`, the growth in the assay with HCT-15 colon was 93.9% (inactive); in the assay with HT29 colon, 119% (inactive); in the assay with SNB-75 CNS it was 95.1% (inactive); in the assay on SNB-19 CNS it was 142% (inactive); in the assay on U251 CNS, 90% (inactive); in the assay on PC-3 prostate it was 98.9% (inactive). The growth in the assay with SK-MEL-5 melanoma was 98.2% (inactive); with UACC-62 melanoma, 87.8% (inactive); in the assay with LOX IMVI melanoma, 93.9% (inactive); with SK-MEL-28 melanoma, 110% (inactive).
Turning to `C=C1C[C@@]2(C)C(CC[C@]3(C)C2CC=C2C4CC(C)(C)C[C@@H](OC(=O)/C(C)=C\C)[C@]4(C(=O)O)CC[C@]23C)C(C)(C)C1=O` (stereo not given in full), the growth with HCT-15 colon was -16.7% (active); in the assay on HT29 colon, -20.1% (active); in the assay on SNB-75 CNS it was 52.5% (inactive); with SNB-19 CNS, 27.6% (inactive); in the assay with U251 CNS, -47.9% (active); in the assay with PC-3 prostate, -6.78% (active). Besides, the growth with SK-MEL-5 melanoma was 26.4% (inactive); with UACC-62 melanoma, -12.6% (active); in the assay on LOX IMVI melanoma, -65.7% (active); in the assay on SK-MEL-28 melanoma it was 2.5% (active).
For the compound `C=CCCCCOc1cccc(/C=C2\N=C3SCCCN3C2=O)c1`, the growth in the assay on HCT-15 colon is 90% (inactive); in the assay with HT29 colon it was 90.1% (inactive); with SNB-75 CNS, 91.1% (inactive); with SNB-19 CNS, 99.9% (inactive); in the assay on U251 CNS, 92.7% (inactive); with PC-3 prostate, 95.3% (inactive). Besides, the growth with SK-MEL-5 melanoma is 99% (inactive); in the assay with UACC-62 melanoma, 87.6% (inactive); in the assay on LOX IMVI melanoma, 88.7% (inactive); in the assay on SK-MEL-28 melanoma it was 108% (inactive).
`COc1ccc(C(=O)OC2C(OC3C(O)COC(O[C@H]4C[C@H]5[C@@H]6CC=C7C[C@@H](O)CC[C@]7(C)[C@H]6CC[C@]5(C)[C@H]4[C@H](C)C(=O)CCC(C)C)C3OC(C)=O)OCC(O)C2O)cc1` (stereo not given in full): the growth is -51.5% (active) in the assay on HCT-15 colon; 0.168% (active) with HT29 colon; -9.67% (active) in the assay with SNB-75 CNS; -22.8% (active) with SNB-19 CNS; -42.8% (active) in the assay on U251 CNS; -32.6% (active) in the assay on PC-3 prostate. The growth in the assay on SK-MEL-5 melanoma is -77.1% (active); with UACC-62 melanoma, -49.9% (active); with LOX IMVI melanoma, -49.8% (active); in the assay with SK-MEL-28 melanoma, -54.6% (active).
